# Data as given in PubChem BioAssay AID624483 (NMMLSC, 2012).
# Hit rate of the full screen: of about 360,000 compounds, about 11,000 (3.1%) were called active. Another 2% or so got no clear call; they are omitted. The sample holds actives, similar compounds and a random draw of the others, so the mix is not that of the screen. Cut-off read from the data, not from the text of the source: active = fluorescence intensity above about 16000; inconclusive = no clear call, values can overlap the other calls; inactive = below that.
# Assay: compound fluorescence in toxin protease inhibitor counterscreen, primary screen, artefact control for toxin protease inhibitor project, biochemical, multiplex microsphere, HTS (AID 624483)
# Conditions: compound autofluorescence counterscreen, microsphere flow cytometry; active compounds read high
row,SMILES,fluorescence intensity
1,O=C(OCc1nc2ccccc2[nH]1)C1CCCCC1,2190 (inactive)
2,O=C(CP(=O)(c1ccccc1)c1ccccc1)N1CCOCC1,4810 (inactive)
3,CCc1nc2ccccc2c(C(=O)NCc2ccc(OC)cc2)c1C,4980 (inactive)
4,CCc1cccc2c(=O)c(C(=O)NCCCOC)c[nH]c12,4150 (inactive)
5,CC1Cc2ccccc2N1C(=O)CSc1nc2ccccc2o1 (stereo not given),16300 (active)
6,COc1ccc2c(c1)CCc1c(C(=O)Nc3c(C)n(C)n(-c4ccccc4)c3=O)noc1-2,21100 (active)
7,CCc1ccc(NC(=O)C(=O)NNC(=O)c2cccs2)cc1,5780 (inactive)
8,CCN(CC)C(=O)C(=O)c1cn(CC(=O)NCc2ccc3c(c2)OCO3)c2ccccc12,4830 (inactive)
9,OC(c1ccc(F)cc1)c1ncc(-c2cccc(C(F)(F)F)c2)[nH]1 (stereo not given),2920 (inactive)
10,CCCC(=O)Nc1cccc(NC(=S)NC(=O)C(C)Oc2ccc(Cl)cc2Cl)c1 (stereo not given),2030 (inactive)
11,CCCN1Cc2cccc(C(=O)Nc3ccc(S(=O)(=O)N4CCCCCC4)cc3)c2C1=O,10600 (inactive)
12,CC(=O)NS(=O)(=O)c1ccc(N/C(N)=N/c2nc(C)cc(C)n2)cc1,3910 (inactive)
13,CCc1cccc(C)c1NC(=O)CSc1nnc(-c2ccco2)n1N,23800 (active)
14,Cc1ccc(Cc2c(-c3ccc(Cl)cc3)nc3c4ccccc4ccn23)cc1,4990 (inactive)
15,CCCOc1ccccc1C1CC(=O)Nc2cc3c(cc21)OCO3 (stereo not given),3540 (inactive)
16,Cc1ccc(NS(=O)(=O)c2ccc(C(C)(C)C)cc2)cn1,3470 (inactive)
17,COc1ccc(C(N)c2csc(NC(=O)Nc3cccc(C(F)(F)F)c3)n2)cc1 (stereo not given),3490 (inactive)
18,O=c1cc(-c2ccccc2)nc(N2CCCCC2)[nH]1,6120 (inactive)
19,COc1cccc(CN2CCC(C(=O)NC(c3ccc4c(c3)OCO4)c3ccccn3)CC2)c1 (stereo not given),3800 (inactive)
20,O=C(Cc1csc(Nc2nc(=S)[nH]c3ccccc23)n1)NCCCN1CCN(c2cccc(Cl)c2)CC1,4240 (inactive)

row,SMILES,fluorescence intensity
1,COc1ccc(S(=O)(=O)N2CCCCC2c2cc(C(=O)NCc3ccc(F)cc3)no2)cc1 (stereo not given),2840 (inactive)
2,COc1ccc(N2CCN(C(=O)c3cn(C)c4ccc(S(=O)(=O)N5CCOCC5)cc4c3=O)CC2)cc1,5270 (inactive)
3,CC(Oc1ccc(Cl)cc1)C(=O)Nc1ncccn1 (stereo not given),6780 (inactive)
4,O=C(c1cccc(Br)c1)N1CCN(C2=NS(=O)(=O)c3ccccc32)CC1,5480 (inactive)
5,COC(=O)C1C(=O)NCC1c1ccc(OC)cc1 (stereo not given),17100 (active)
6,CCCCNC(=O)CN1C(=O)NC(Cc2ccccc2)(Cc2ccccc2)C1=O,5690 (inactive)
7,O=C1CCCC2=C1C(c1cccs1)CC(=O)N2c1ccc(F)cc1 (stereo not given),3220 (inactive)
8,COc1cccc(-c2cnc3c(NC(C)=O)cc(-c4cc(F)ccc4OC)cn23)c1,2980 (inactive)
9,COC(=O)c1sccc1N/N=C(\C)c1ccc(F)c(Cl)c1,22300 (active)
10,CC(C)CC(=O)N1CCC(O)(CS(=O)(=O)Cc2ccccc2)CC1,10100 (inactive)
11,O=S(=O)(NC1CC1)c1ccc2c3c(cccc13)CC2,4730 (inactive)
12,CCOC(=O)c1c(NC(=O)CSc2nccc(=O)[nH]2)sc(C)c1C,4560 (inactive)
13,COc1ccc(-c2cc(=O)oc3cc(OC(C)C(=O)NCC4CCC(C(=O)O)CC4)ccc23)cc1 (stereo not given),6030 (inactive)
14,CCOc1ccc(OCC)c(NC(=O)C(NS(=O)(=O)c2ccc3c(c2)oc(=O)n3C)C(C)C)c1 (stereo not given),20600 (active)
15,Cc1oc2c(c1C(=O)N1CCOCC1)C(=O)c1ccccc1C2=O,5580 (inactive)
16,O=C(O)CSc1nnc(-c2ccc3c(c2)OCO3)n1-c1ccccc1,2040 (inactive)
17,O=C(NCc1cccs1)c1ccc(Br)o1,2540 (inactive)
18,COc1ccc([N+](=O)[O-])cc1N(CC(O)CN(CC(C)C)CC(C)C)S(=O)(=O)c1ccc(C)cc1 (stereo not given),3790 (inactive)
19,CCOC(=O)c1cnc(SCC(=O)Nc2cccc(OC)c2)nc1N,24000 (active)
20,NC(c1csc(NC(=O)Nc2cccc(C(F)(F)F)c2)n1)C1CCCCC1 (stereo not given),2870 (inactive)

row,SMILES,fluorescence intensity
1,CS(=O)(=O)N(CC(=O)Nc1ccc(Cl)c(Cl)c1)C1CCCCC1,21700 (active)
2,O=C1NC2(CCCCC2)N=C1c1ccccc1,24900 (active)
3,CCOC(=O)N1CCC(C(N)=O)CC1,4320 (inactive)
4,Cc1ccn(CC(=O)N2N=C(C(F)F)CC2(O)C(F)F)n1 (stereo not given),2400 (inactive)
5,CCOC(=O)N1CCC(NC(=O)CCc2cn(C)c3ccccc23)CC1,22900 (active)
6,CC(C)Oc1cc(F)ccc1-c1cc(C(=O)Nc2ccc(F)cc2)[nH]n1,2820 (inactive)
7,Cc1cc(C)c2cc(CN(Cc3nnnn3Cc3ccc(F)cc3)C3CCCC3)c(=O)[nH]c2c1,22000 (active)
8,Cc1nn(-c2ccccc2)c(C)c1NC(=O)CCl,2020 (inactive)
9,Cc1occc1C(=O)NNC(=S)NCC(C)C,16400 (active)
10,CCNC(=O)C1(C)CCCN(Cc2noc(-c3ccccc3OC)n2)C1 (stereo not given),3700 (inactive)
11,C=C(C)C1CC=C(C)/C(=N\NC(=O)CNc2ccccc2OC)C1 (stereo not given),2580 (inactive)
12,COc1ccc(C(=O)Nc2c(N)nc(SCC(=O)N3CCC(C)CC3)[nH]c2=O)cc1OC,4500 (inactive)
13,CS(=O)(=O)C1=NN2C(=N)/C(=C\c3ccc(OCCOc4ccccc4)cc3)C(=O)N=C2S1,3680 (inactive)
14,COc1ccc(CNC2CCCCC2)cc1,22800 (active)
15,CS(=O)(=O)N(Cc1ccc(Cl)cc1)c1ccc(C(=O)NCCSCc2ccco2)cc1,10900 (inactive)
16,Cn1c(NCc2cccnc2)nc2cc(-c3ccc(F)cc3)sc2c1=O,2810 (inactive)
17,O=C(O)CSc1c2c(nc3cc(C(=O)Nc4cccc(C(F)(F)F)c4)ccc13)CCCC2,5110 (inactive)
18,CCCNC(=O)c1cc2c(c(-c3cccc(-c4ccc(C#N)cc4)c3)n1)[C@@H](CCO)N(C(=O)CC)C2,4490 (inactive)
19,CC(=O)c1cccc(-c2cnc3c(NC=O)cc(-c4ccccc4Oc4ccccc4)cn23)c1,2970 (inactive)
20,CC(=O)Nc1ccc(NC(=O)C2CCCN(S(=O)(=O)c3ccc(Cl)cc3)C2)cc1 (stereo not given),5830 (inactive)
